# Potency and affinity values are given separately.
# Tests used:
# Klebsiella pneumoniae = conditions: Concentration 20 uM; ASSAY_TEST Inhibition of Bacterial Growth; detection method Absorption (OD600); MEDIA CAMHB; plate type 384well; NBS; CORNING #3640; time 18 hr
# Candida albicans = conditions: 20 µM
# Cryptococcus neoformans = conditions: Concentration 20 uM; ASSAY_TEST Inhibition of Fungal Growth; detection method Resazurin; Absorption (OD600-OD570); plate type 384well; NBS; CORNING #3640
Structure (SMILES),Inhibition (Klebsiella pneumoniae),Inhibition (Candida albicans),Inhibition (Cryptococcus neoformans)
FC(F)(F)c1cc(NCCc2ccccc2)nc(-c2ccccn2)n1,-3.94%,1.73%,-6.05%
COc1ccc(Cl)cc1NC(=O)CN(C)C(=O)c1cnn(-c2ccccc2)n1,9.17%,6.95%,-5.87%
CC(C)(C)c1cnc(NC(=O)c2ccccc2O)s1,10.5%,11.6%,5.21%
COc1ccc(-c2nnc3ccc(-c4cccc(C(C)C)c4)cn23)cc1OC,-10.87%,15%,-9.03%
COc1ccc(-c2nn(C(C)C)c3ncnc(N)c23)cc1OC,10.07%,2.58%,-0.18%
CS(=O)(=O)N1CCC(CCn2nc(Cc3cccc4ccccc34)c3c(N)ncnc32)CC1,2.11%,3.38%,-7.27%
CCCCc1ccc(NC(=O)Nc2ccc(O[C@H]3CCCC[C@@H]3N(C)c3ccccc3)c(F)c2)cc1,12.88%,1.16%,-1.2%
O=C(CN1CCOCC1)Nc1ccc2ncnc(Nc3ccc(OCc4cccc(F)c4)c(Cl)c3)c2c1,11.31%,5.94%,-1.06%
O=C(NCCN1CCCC1)c1cc(NCCN2CCOCC2)nc2ccc(Cl)cc12,16.49%,2.97%,-7.83%
CC(=O)N1CCc2cc3nc(C)cc(C)c3cc21,14.03%,4.19%,-7.03%
COc1cncc(-c2cncc(N3CCN(c4ccncc4)CC3)n2)c1,19.7%,3.12%,4.32%
Cl.NCCCC(N)(C(=O)O)C(F)F.O (stereo not given) [EFLORNITHINE HYDROCHLORIDE],11.19%,2.7%,-9.22%
CN(C)c1cc(NC(=O)Nc2ccccc2)c2ccccc2n1,-9.89%,5.61%,-2.57%
COC(=O)C1=C(C)NC(C)=C(C(=O)OC(C)C)C1c1cccc2nonc12 (stereo not given) [ISRADIPINE],6.29%,4.19%,-10.15%
COc1cccc(OCC(=O)c2ccc(Br)cc2)c1,-4.37%,4.44%,-12.88%
Cc1cc(C)n(-c2ccc(NC(=O)C3CCN(Cc4cnc(C)s4)CC3)cc2)n1,8.14%,2.85%,-6.76%
Cc1ccc(S(=O)(=O)n2cc(-c3ccnc(N)c3)c3cc(Br)cnc32)cc1,7.11%,37.1%,-2.21%
CCc1ccc([C@@H]2C[C@H](C(F)(F)F)n3ncc(C(=O)NCc4ccc(OC)cc4)c3N2)cc1,2.88%,5.42%,-1.28%

Structure (SMILES),Inhibition (Klebsiella pneumoniae),Inhibition (Candida albicans),Inhibition (Cryptococcus neoformans)
O=C(N[C@H](Cc1ccccc1)C(=O)Nc1ccccc1N1CCOCC1)c1cccs1,11.64%,3.1%,-4.85%
CCc1ccc(S(=O)(=O)Nc2cc(CN3CCN(CCC(C)C)CC3)ccc2C)cc1,18.36%,4.16%,-6.26%
Cc1ccc2nc(C)c(-c3ccn(Cc4ccccc4)n3)n2c1,14.88%,3.75%,-8.36%
CS(=O)(=O)Cc1nc2ccccc2oc1=O,16.91%,1.55%,-16.09%
COc1ccc(CCN2CCC(NCc3cccc(N(C)C)c3)CC2)cc1,7.89%,3.48%,-2.71%
CCC(NC(=O)c1ccccc1NC(=O)c1ccc(C)cc1)C(=O)OC (stereo not given),8.73%,4.2%,-3.77%
COc1ccc2nc(C)cc(OCC(=O)Nc3ccccc3OC)c2c1,17.25%,0.63%,-5.56%
Cc1cc(C)c2cc(C(=O)NC3CCCCCCC3)[nH]c2c1,18.42%,3.94%,-6.05%
Cn1ncc2c(N3CCOCC3)nc(NCCc3c[nH]c4ccccc34)nc21 [TDR79432],9.02%,4.1%,-8.59%
CC(C)C(Oc1cccc2ccccc12)C(=O)O (stereo not given),6.53%,8.4%,4.84%
COc1ccc(N(CCc2cccc(C)n2)C(=O)C2CCCCC2)cc1,6.26%,-0.29%,-4.98%
Clc1ccc(-n2cc(COc3ccnc4ccccc34)nn2)cc1,12.62%,3.14%,-4.84%
CCOc1ccc2cc(-c3nn(C(C)(C)C)c(N)c3C(N)=O)cnc2c1.Cl,13.27%,2.56%,-7.03%
COc1ccc(Oc2ccc([C@@H](C)N(C)c3ncc4c(N)nc(N)nc4n3)cc2)cc1,18.87%,5.99%,-6.67%
Cc1cc(OCC(=O)Nc2ccc(C(C)C)cc2)n(C)c(=O)c1C#N,-7.95%,4.91%,4.44%
CCC(Sc1nc2ccccc2o1)C(=O)Nc1nccs1 (stereo not given),14.47%,9.07%,-15.51%
COc1ccc(-c2cnc3ccc(NCc4ccc(S(N)(=O)=O)cc4)nn23)cn1,16.22%,4.45%,-9.08%

# From ChEMBL document CHEMBL4513149, “CO-ADD screening of MMV (CH) - MMV compounds” (2021)
